Screens: PubChem, several laboratories
S1P4 ag: human S1P4 receptor agonism; O95977; 220,000 tested, 0.35% active; S1P4-expressing cell line, agonist reporter assay; AID 1509; activation, % at 4.98 µM; in the data active = activation above about 11%
S1P4 antagonist: antagonists of human S1P4 receptor | inhibition, % at 4.98 µM | O95977 | 220,000 tested, 0.26% active | S1P4-expressing cells, antagonist mode, reporter read-out | AID 1510; in the data active = inhibition above about 29%
S1P3 antag: S1P3 (human) receptor antagonism | 170,000 tested, 0.27% active | inhibition, % at 4.98 µM | Q99500 | AID 485 | CHO S1P3 NFAT-BLA reporter, FRET fluorescence, antagonist mode;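 active = inhibition above the plate cutoff, the mean inhibition of test wells on that plate plus 3 SD, cut at about 28% in these data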;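 also: cells challenged with S1P at its EC80 of 0.8 µM; blue over green emission ratio from cleaved BLA substrate after 4 h stimulation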
Hsp70 act: transcriptional activators of Hsp70; HeLa Hsp70 promoter luciferase reporter, luminescence; scaled: vehicle 0, proteasome-inhibitor control 100%; activation, % at 10 µM; 200,000 tested, 0.04% active;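 active = activation above the mean across all tested compounds plus 3 SD, cutoff set per campaign, cut at about 5.5% in these data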
AI-2 QS mod: modulators of Vibrio harveyi AI-2 quorum sensing system; Vibrio harveyi JMH597 AI-2 luminescence/OD600 ratio, 9 h; hits give low values; strain lacks LuxN and CqsS sensors; 0 = neutral-control median; activity change, % at 7.5 µM; 300,000 tested, 0.4% active; in the data active = activity change below about -75%, passing the limit was not always enough;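 also: luminescence divided by OD600 gain over 9 h not by final OD600 alone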
S1P4 agonist cf: human S1P4 agonism, confirmation; activation, % at 4.98 µM; shares compounds with S1P4 ag; 740 tested, 7% active; S1P4 agonist cell-based reporter assay; in the data active = activation above about 12%
S1P1 agonist: activates human S1P1, counter-screen for S1P4 agonists. shares compounds with S1P4 ag. S1P1 agonist cell-based assay, activation. activation, % at 4.98 µM. 740 tested, 4% active; in the data active = activation above about 21%
Target sequence (P21453 whole entry, looked up): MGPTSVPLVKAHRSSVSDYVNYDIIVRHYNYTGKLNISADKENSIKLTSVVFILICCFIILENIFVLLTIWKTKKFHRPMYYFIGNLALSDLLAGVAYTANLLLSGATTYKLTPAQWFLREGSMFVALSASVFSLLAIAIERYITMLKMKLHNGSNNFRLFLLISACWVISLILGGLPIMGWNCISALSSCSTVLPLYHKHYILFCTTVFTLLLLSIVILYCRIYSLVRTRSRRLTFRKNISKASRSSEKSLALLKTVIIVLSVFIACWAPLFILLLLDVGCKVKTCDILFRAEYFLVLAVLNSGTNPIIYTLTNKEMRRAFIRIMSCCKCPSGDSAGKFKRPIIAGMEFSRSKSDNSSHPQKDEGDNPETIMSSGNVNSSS
A number is an active result; n = inactive; x = no result given. Hits are enriched below; roughly 0.97% of the tested compounds scored in any of these assays.

SMILES	S1P4 ag	S1P4 antagonist	S1P3 antag	Hsp70 act	AI-2 QS mod	S1P4 agonist cf	S1P1 agonist
Cc1cccc(NC(=S)N2CCN(S(=O)(=O)c3cccc(F)c3)CC2)c1	20	n	n	n	n	n	n
Cc1cccc(NC(=O)/C=C/c2ccc([N+](=O)[O-])s2)c1	n	n	n	n	n	x	x
CCOC(=O)C/C(C)=N/NC(=O)COc1ccccc1C	88.9	n	n	n	n	n	n
Nc1oc2ccccc2c(=O)c1C=O	n	n	n	n	n	x	x
CC/C(O)=C1\C(=O)CCCC1=NCc1nc2ccccc2[nH]1	209	n	n	n	n	n	n
O=C(Nc1ccn(Cc2ccccc2)n1)c1cccc(Cn2cc([N+](=O)[O-])cn2)c1	13	n	n	n	n	n	n
O=C(CS(=O)(=O)c1ccc(Cl)cc1)NCc1ccccc1	x	x	x	x	n	x	x
CCOC(=O)n1ccc(C(=O)Nc2ccccc2F)n1	16	n	n	n	n	n	n
O=C(NCc1ccccc1)C(c1ccc(F)cc1)N(Cc1ccco1)C(=O)c1ccccn1 (stereo not drawn)	40	n	x	n	n	n	n
CC(C)(C)OC(=O)N1CCC(C(=O)N[C@H](C(=O)O)c2ccccc2)(c2ccccc2)CC1	x	x	x	x	n	x	x
Cc1ccc(-c2nc(N)sc2CC(=O)OCC(=O)NCC2CCCO2)cc1 (stereo not drawn)	n	n	n	n	n	x	x
O=C(Cc1cccs1)Nc1ccccc1C(=O)O	117	n	n	n	n	n	n
O=C(COC(=O)c1ccccn1)NCc1ccccc1Cl	27	n	n	n	n	n	n
CSCC(CO)NS(=O)(=O)c1ccc(C)cc1 (stereo not drawn)	n	n	n	x	n	x	x
CCOC(=O)c1cc2ccc(OC(=O)c3ccco3)cc2oc1=O	149	n	n	n	n	84	96
CCc1cccc(Nc2cc(C)nc3ncnn23)c1	156	n	n	n	n	n	n
Clc1ccc(CSc2nnc(-c3ccncc3)o2)cc1	n	n	n	n	n	x	x
CCOc1ccc(NC(=O)Nc2cccc(C(=O)O)c2)cc1	n	n	n	n	n	x	x
COc1ccc(CCNC(=O)Nc2cccc([N+](=O)[O-])c2)cc1	n	n	n	n	n	x	x
O=C(COC(=O)c1cccc(C(F)(F)F)c1)NCc1ccccc1	23	n	n	n	n	n	n
O=C(CN1CCCCC1)Nc1scc2c1c(=O)oc1ccccc12	n	n	n	x	n	x	x
COc1ccc(SCC(=O)Nc2ccccc2Cl)cc1	113.7	n	n	n	n	n	n
CCOC(=O)c1c(C)[nH]c(C2=NNC(=Nc3ccccc3)SC2)c1C	62	n	n	n	n	n	n
Cc1ccccc1OCC(=O)Nc1nc2ccccc2[nH]1	21	n	n	n	n	n	n
COc1ccc(-c2cc(C(=O)Nc3c(C)nn(Cc4ccccc4)c3C)no2)cc1	n	n	x	n	n	x	x
SMILES	S1P4 ag	S1P4 antagonist	S1P3 antag	Hsp70 act	AI-2 QS mod	S1P4 agonist cf	S1P1 agonist
O=C(COC(=O)c1ccc(Br)cc1)NCc1ccccc1	15	n	n	n	n	n	n
COc1ccccc1C(=O)Nc1nc2cc3c(cc2s1)OCO3	26.7	n	n	x	n	n	n
CCN(CC)S(=O)(=O)c1cccc(C(=O)OCC(=O)c2ccc3c(c2)NC(=O)CO3)c1	n	n	x	n	n	x	x
Cc1cccc(N2CC(C(=O)NCCC3=CCCCC3)CC2=O)c1C (stereo not drawn)	x	x	x	x	n	x	x
CCCC(=O)NC(c1ccc(C(C)C)cc1)c1ccc2cccnc2c1O (stereo not drawn)	x	x	x	x	n	x	x
COc1ccc(CCNS(=O)(=O)c2ccc(Cl)cc2)cc1OC	x	x	x	x	n	x	x
CCN1C(=O)CCC(C(=O)O)C1c1ccc(OC)cc1 (stereo not drawn)	n	n	n	x	n	x	x
Nc1nc(N2CCOCC2)nc2ccccc12	22	n	n	n	n	n	n
CC(=O)Oc1ccc(/C=C(\NC(=O)c2ccco2)C(=O)NCc2ccco2)cc1	x	x	x	x	n	x	x
O=[N+]([O-])c1cc(NS(=O)(=O)c2ccc(Cl)nc2)ccc1Cl	x	x	x	x	n	x	x
N#CCC(=O)NNC(=S)NC(=O)C(c1ccccc1)c1ccccc1	n	n	n	n	n	x	x
Cc1cc(=O)[nH]c(N/N=C/c2c(O)n(-c3ccccc3)c(=O)c3ccccc23)n1	29	n	n	n	n	n	n
COc1cccc(CC(NC(C)=O)C(=O)NC2CCN(c3c(Cc4ccccc4)c(C)nc4ncnn34)CC2)c1OC (stereo not drawn)	14	n	n	n	n	n	n
C=Cn1cc[n+](CC(=O)c2ccc(C)cc2)c1	18	n	n	n	n	n	n
Cn1c(-c2cc3ccc(OC(=O)C(C)(C)C)cc3oc2=O)nc2ccccc21	24	n	x	n	n	18	n
CCOc1ccc(C(CC(=O)O)NC(=O)C(CC)c2ccccc2)cc1 (stereo not drawn)	x	x	x	x	n	x	x
CCCN(CCC)c1ccc(/C=C/c2ccc3cc(OCC)ccc3n2)cc1	17	n	n	x	n	30	47
COc1ccc(-c2cc(=O)oc3cc(OCC(=O)Nc4ccc(CCO)cc4)ccc23)cc1	x	x	x	x	n	x	x
O=C(NC(=S)Nc1ccccc1)c1ccc(Br)o1	n	n	n	n	n	x	x
COc1cc(S(=O)(=O)N2CCN(c3ccccn3)CC2)ccc1Br	x	x	x	x	n	x	x
Cc1cc(C)c(C(N)=O)c(NC(=O)Nc2ccccc2Cl)n1	n	n	x	n	n	x	x
Cc1ccc(CCNC(=O)c2nnn(-c3cc(C)cc(C)c3)c2N)cc1	11	n	n	n	n	n	n
COc1ccc(F)cc1S(=O)(=O)n1nnc2ccccc21	73.6	n	n	n	n	n	n
CCN(c1ccc(OC)cc1)S(=O)(=O)c1nnc(NC(=O)CC(C)C)s1	x	x	x	x	n	x	x
CCN1CCN(c2cc(C)c3cc(NC(=O)c4cccs4)ccc3n2)CC1	56	n	n	x	n	n	n
SMILES	S1P4 ag	S1P4 antagonist	S1P3 antag	Hsp70 act	AI-2 QS mod	S1P4 agonist cf	S1P1 agonist
CCN=c1scc(C)n1/N=C/c1ccsc1	165	n	n	n	n	n	n
COc1ccc(N2CCN(C(CNC(=O)C(=O)NCC3CCCO3)c3ccco3)CC2)cc1 (stereo not drawn)	13	n	n	n	n	n	n
COc1ccc(CC(=O)Nc2ccccc2NC(=O)Cc2ccc(OC)cc2)cc1	x	x	x	x	n	x	x
Cc1ccccc1NC(=S)NC(=O)c1cncc(Br)c1	16.4	n	n	n	n	n	n
COc1cc(C(C)=O)ccc1OC(=O)c1cc2cccc(OC)c2oc1=O	14	n	n	n	n	n	n
O=C(NCC[C@@H]1C[C@@H]2C=C[C@H]1C2)c1cc(COc2ccc(F)cc2F)on1	x	x	x	x	n	x	x
